Assay outcomes: PubChem, several laboratories
Only some compounds are listed: those with a hit (about 4.2% of all), similar ones and a draw of the others.
esBAF inh = SWI/SNF esBAF complex inhibition; mouse ES cells, Bmi1-luciferase knock-in reporter, 24 h; 100% = twice the neutral-well signal; reporter increase, % at 12.5 µM; 350,000 tested, 2% active; in the data active means activation above about 40%; inconclusive means no clear call, values can overlap the other calls;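 further: 0% = median of the plate's neutral control wells and 100% = double that signal; a rise in the Bmi1 reporter signal indicates esBAF inhibition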
hgDAF12 agonist = agonists of H. glycines DAF-12 nuclear receptor | HEK293 GAL4-hgDAF12 UAS-luciferase reporter, agonist luminescence; normalized to butyrate control | activation, % at 6.8 µM | 370,000 tested, 1.8% active | AID 687014;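 active means activation above a cutoff set at the mean of all screened compounds plus 3 SD, cut at about 10% in these data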;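 further: 0% = DMSO wells and 100% = sodium butyrate wells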
ssDAF-12 act = activators of S. stercoralis DAF-12 nuclear receptor; HEK293 ssDAF-12/GRIP1 lit1-tk-luc reporter, luminescence; % of 3 µM dafachronic acid response; 370,000 tested, 1% active; activation, % at 6.8 µM; AID 652126;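 active means activation above the mean over all tested compounds plus 3 SD, cut at about 0.9% in these data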;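 further: 0% = DMSO-only wells and 100% = 3 µM delta7-dafachronic acid wells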
hcDAF-12 act = activates DAF-12 receptor from parasite H. contortus; HEK293 hcDAF-12 lit1-tk-luc reporter, luminescence; 0% DMSO, 100% Δ7-dafachronic acid; AID 652067; activation, % at 6.8 µM; 370,000 tested, 1.4% active;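 active means activation above the mean of all tested compounds plus 3 SD, cut at about 5.5% in these data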;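 further: 100% = response to 3 µM Δ7-dafachronic acid high control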
DAX1 StAR inh = DAX1 (NR0B1) inhibition, primary screen. HEK293T StAR-luciferase reporter, SF-1/DAX-1 repression relief. inhibition, % at 6.8 µM. 370,000 tested, 1.1% active. AID 652010;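 active means inhibition above the mean over all tested compounds plus 3 SD, cut at about 3.6% in these data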;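 further: 0% = DAX-1 cells with DMSO and 100% = cells lacking DAX-1 with DMSO; higher inhibition means more luminescence from relief of DAX-1 repression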
Wnt bcat act = activators of Wnt/beta-catenin signaling; Wnt/beta-catenin reporter cell assay, activator, plate reader; 300,000 tested, 1.2% active; AID 743398; activation, % at 9.35 µM; in the data active means activation above about 30%, passing the limit was not always enough; inconclusive means no clear call, values can overlap the other calls;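 further: 0% = neutral control wells and 100% = positive control wells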
Active calls of the source: *; ? = inconclusive; . = not tested or not shown.

SMILES	esBAF inh	hgDAF12 agonist	ssDAF-12 act	hcDAF-12 act	DAX1 StAR inh	Wnt bcat act
C[C@H]1CN([C@@H](C)CO)C(=O)c2cc(NC(=O)CCC(F)(F)F)ccc2O[C@H]1CN(C)C	-0.4	.	.	.	.	.
COc1ccc(S(=O)(=O)N(C)C[C@H]2OCCCC[C@H](C)Oc3ccc(NC(=O)c4ccncc4)cc3C(=O)N([C@H](C)CO)C[C@H]2C)cc1	-3.9	.	.	.	.	.
Cc1noc(C)c1NC(=O)Nc1ccc2c(c1)C(=O)N([C@@H](C)CO)C[C@@H](C)[C@H](CN(C)S(=O)(=O)c1ccc(Cl)cc1)OCCCC[C@@H](C)O2	1.9	.	.	.	.	.
CNc1nc(-c2ccc([N+](=O)[O-])cc2)cs1	45.2*	2.3	-0.8	0.2	0.5	18.8
COc1ccc(S(=O)(=O)Nc2ccc3c(c2)C(=O)N([C@@H](C)CO)C[C@H](C)[C@H](CN(C)C(=O)Cc2ccccc2)OCCCC[C@@H](C)O3)cc1	5.8	.	.	.	.	.
CN(C)CC(O)c1ccc(C=Cc2ccc(Cl)cc2)cc1 (configuration not stated)	49.0*	12.1*	-0.8	4.9	3.1	?
Cc1cc(C)c2oc(-c3ccc(C)c(NC(=S)NC(=O)/C=C/c4ccco4)c3)nc2c1	.	2.7	0.3	3.9	0.3	.
O=C1CCN(CCc2ccccc2)CCN1[C@H](CSc1ccc(Br)cc1)c1ccccc1	11.1	-0.2	-0.3	3.2	0.3	1.4
O=C(CSc1nccc(=O)[nH]1)Nc1ccc2c(c1)OCCO2	.	11.2*	0.1	1.5	1.3	?
C[C@@H]1CN([C@@H](C)CO)C(=O)Cc2cc(NC(=O)Nc3ccc4c(c3)OCO4)ccc2O[C@H]1CN(C)Cc1ccc(Cl)c(Cl)c1	3.0	.	.	.	.	.
COc1cccc(-c2cnc3c(c2)C(=O)N([C@H](C)CO)C[C@@H](C)[C@H](CN(C)Cc2ccncc2)O3)c1	1.8	.	.	.	.	.
CO[C@@H]1CN(C)C(=O)c2ccc(NC(=O)c3cnccn3)cc2OC[C@H](C)N(C)C[C@H]1C	-3.2	.	.	.	.	.
COc1ccc(OCCOC(=O)c2cccs2)cc1	49.6*	0.5	-1.0	-0.9	-0.7	1.1
COC(=O)c1ccc(OC(=O)/C=C/c2ccco2)cc1	-5.1	-1.2	-1.5	0.3	-0.2	-1.7
CCOC(=O)c1ccc(Nc2ncnc3nc[nH]c23)cc1	27.5	9.8	0.6	-0.1	1.5	55.9*
CC(=O)O/N=C(\N)c1ccc(-c2csnn2)cc1	54.0*	3.6	-0.2	3.2	0.7	-1.0
COc1ccccc1N1CCN(CC(=O)c2ccc(F)cc2)CC1	41.9*	0.1	-1.6	0.8	0.5	0.0
C[C@H](CO)N1C[C@H](C)[C@H](CN(C)Cc2ccc3c(c2)OCO3)Oc2ccc(NC(=O)c3ccncc3)cc2C1=O	1.1	.	.	.	.	.
CCC(=O)N1[C@H](CO)[C@H](c2ccc(-c3ccc(F)cc3)cc2)[C@@H]1CN(C)C(C)=O	-2.6	.	.	.	.	.
CCn1c(C(O)c2ccccc2)nc2ccccc21 (configuration not stated)	7.6	1.1	-1.1	-0.9	-0.9	.
CNc1nc(-c2ccc(Cl)cc2)cs1	51.5*	10.0	-0.7	1.1	1.3	.
CCC(=O)Nc1sc2c(c1C#N)CCCCC2	34.9	3.1	-1.0	-1.3	0.0	.
Cc1c(Cl)cccc1NC(CC(=O)c1ccccc1)C(=O)OCC(=O)c1cccs1 (configuration not stated)	.	1.2	-0.5	1.6	0.7	17.7
COc1cc(-c2ccc3oc(-c4ccsc4)cc3c2)cc(OC)c1OC	11.3	1.1	-1.1	-0.1	0.1	-9.5
COc1ccc(C(=O)CN2CCN(c3ccc(F)cc3)CC2)cc1OC	.	-1.4	-1.3	-0.1	-0.8	.
SMILES	esBAF inh	hgDAF12 agonist	ssDAF-12 act	hcDAF-12 act	DAX1 StAR inh	Wnt bcat act
COc1ccc(CNC(=O)C[C@@H]2C[C@H]3c4cc(NC(=O)CN(C)C)ccc4O[C@H]3[C@@H](CO)O2)cc1	-0.2	.	.	.	.	.
CN(C)S(=O)(=O)c1ccc(C(=O)NCCSc2ccccc2)cc1	53.4*	5.5	-0.4	3.9	0.1	.
CC(C)NC(=O)NCC[C@H]1CC[C@@H](NC(=O)CCN2CCCCC2)[C@@H](CO)O1	-3.3	.	.	.	.	.
COc1ccc(NC(=O)c2cnc3sccn3c2=O)cc1	.	8.2	0.9*	4.5	1.6	41.9*
CC(C)(C)c1ccc(C#C[C@@H]2C=C[C@H](O)[C@@H](COC(=O)Nc3ccccc3)O2)cc1	.	5.2	1.9*	5.8*	1.4	5.7
O=C(NC1CCCCCCC1)c1cccc(Cl)c1	59.8*	4.5	-0.8	2.7	0.9	19.7
CCOC(=O)C1CCCN(C(=O)c2ccc(-c3ccccc3Cl)o2)C1 (configuration not stated)	.	7.4	0.4	0.2	4.3*	-2.6
CC(C)(C)c1cc(C(=O)Nc2ccccc2)ccn1	18.9	1.9	-1.0	-2.1	-0.8	-2.9
O=C(O)CSc1ncccn1	-5.3	1.0	-1.0	0.2	-0.1	5.4
COc1ccccc1N1CCN(/N=C/c2cccc(Cl)c2)CC1	99.7*	7.6	0.3	0.7	0.3	42.1*
N#Cc1c(/N=C/c2ccc(-c3ccccc3C(=O)O)o2)sc2c1CCCC2	57.1*	0.6	-0.8	3.7	0.1	8.9
COc1ccccc1OCCNC(=O)c1cc(SC)ccc1Cl	.	-1.2	-1.5	-2.2	-0.4	.
CS(=O)(=O)c1ccc2nc(NC(=O)c3cccc([N+](=O)[O-])c3)sc2c1	16.5	10.7*	0.1	3.3	-0.1	7.3
COc1ccccc1C(=O)NNC(=S)NC(=O)c1sc2ccccc2c1Cl	.	3.6	0.9	6.1*	1.0	-0.4
COc1ccc(C(=O)/C=C/c2ccccc2C(F)(F)F)cc1	14.3	-1.2	-1.7	0.3	-0.1	34.1*
COc1ccc(NC(=O)c2oc3ccccc3c2NC(=O)C2CCCO2)cc1OC (configuration not stated)	63.3*	-1.1	-1.4	-1.9	0.4	-3.0
COc1ccc(CN(C)C[C@@H]2Oc3c(NS(=O)(=O)c4ccc(OC)cc4)cccc3C(=O)N([C@H](C)CO)C[C@H]2C)cc1	-5.4	.	.	.	.	.
CCCCNC(=O)C1CCN(Cc2ccc(OCc3ccccc3)cc2)CC1	50.7*	10.7*	-0.1	-0.5	-0.2	.
C[C@@H]1CN([C@H](C)CO)C(=O)c2cccc(NC(=O)Nc3ccc4c(c3)OCO4)c2O[C@@H]1CN(C)S(=O)(=O)c1cccs1	4.5	.	.	.	.	.
Cc1cccc(S(=O)(=O)N2C[C@@H](O)COC[C@H]3O[C@@H](CC(=O)N4CCN(C)CC4)CC[C@@H]32)c1	-5.7	.	.	.	.	.
O=C(NC(=S)Nc1cccc(O)c1)C1CCCCC1	41.9*	8.9	-0.4	0.6	2.4	-3.6
C[C@H](CO)N1C[C@H](C)[C@H](CN(C)C(=O)Nc2ccc(F)cc2)Oc2ccc(NC(=O)Nc3ccc(C(F)(F)F)cc3)cc2C1=O	-2.5	.	.	.	.	.
COc1cc(CNc2ccc(N3CCN(C(C)=O)CC3)cc2)ccc1OCc1ccccc1	.	6.5	-1.1	0.0	0.0	40.0*
COc1cc(NC(=O)c2cc3ccccc3o2)c(OC)cc1Cl	-3.7	3.1	0.3	2.2	0.9	-1.1
CCCNC(=O)C[C@@H]1CC[C@H]2[C@H](COc3ccc(NC(=O)c4ccc(C(F)(F)F)cc4)cc3C(=O)N2C)O1	26.9	.	.	.	.	.
COc1ccc(OC)c(S(=O)(=O)N2Cc3ccccc3CC2C(=O)Nc2nccs2)c1 (configuration not stated)	50.8*	1.5	-0.5	4.2	-0.6	.
O=C(N/N=C/c1cc([N+](=O)[O-])ccc1O)c1ccc(COc2ccc3c(c2)CCC3)o1	-20.5	0.3	-0.5	3.8	1.0	0.3
CN(C)S(=O)(=O)c1cc(NC(=O)CN2CCc3ccccc32)ccc1Cl	.	6.3	1.0*	4.8	0.5	-1.6
